# Data taken from PubChem BioAssay (EPA / NIEHS).
# Where “and” joins values, the source holds several entries; their conditions need not be identical. Identical values can stand only once. Records with an inconclusive call do not appear. Some compounds were tested as several samples or in several runs, with calls that do not always agree. Calls of active or inactive are those of the source. How the source made its calls, unless noted: active means hit-call score of the fitted dose curve at least 0.9, where 1 is the maximum; inconclusive means response in the unintended direction; inactive means score below 0.9.
# Experiments:
# [1] = target: Glucocorticoid receptor (Homo sapiens) (UniProt P04150); experiment: NVS_NR_hGR: NovaScreen (NVS) Nuclear Receptor Binding Assay for human Glucocorticoid Receptor (GR) (AID 2283363);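 further: activity is loss of specific radioligand binding signal relative to DMSO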
# Chain of Glucocorticoid receptor (Homo sapiens) (P04150 whole entry, looked up): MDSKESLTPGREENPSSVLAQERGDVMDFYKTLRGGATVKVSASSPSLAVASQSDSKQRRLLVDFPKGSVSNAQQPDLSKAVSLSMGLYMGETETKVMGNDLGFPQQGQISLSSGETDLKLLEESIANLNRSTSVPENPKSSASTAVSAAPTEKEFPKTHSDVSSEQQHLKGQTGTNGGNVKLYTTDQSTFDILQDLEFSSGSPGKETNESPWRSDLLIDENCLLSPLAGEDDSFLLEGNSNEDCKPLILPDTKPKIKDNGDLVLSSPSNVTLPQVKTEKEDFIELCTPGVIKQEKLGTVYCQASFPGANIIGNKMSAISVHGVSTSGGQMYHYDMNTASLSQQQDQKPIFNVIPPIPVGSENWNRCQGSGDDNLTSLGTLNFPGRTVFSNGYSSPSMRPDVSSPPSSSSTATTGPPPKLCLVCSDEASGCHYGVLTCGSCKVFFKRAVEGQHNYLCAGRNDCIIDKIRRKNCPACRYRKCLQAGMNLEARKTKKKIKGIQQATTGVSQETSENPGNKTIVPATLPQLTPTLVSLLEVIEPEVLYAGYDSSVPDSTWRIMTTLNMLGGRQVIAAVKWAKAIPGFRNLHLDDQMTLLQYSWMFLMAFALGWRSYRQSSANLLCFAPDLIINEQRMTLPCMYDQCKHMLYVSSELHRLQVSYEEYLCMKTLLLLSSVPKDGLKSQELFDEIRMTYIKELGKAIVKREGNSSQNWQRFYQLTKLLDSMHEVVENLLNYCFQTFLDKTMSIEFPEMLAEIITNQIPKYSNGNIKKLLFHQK
# Summary of the method: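 Compounds first tested in duplicate at 25 uM, actives followed up in concentration series. Binding to extracted GR protein measured as competitive radioligand displacement, filter scintillation read 16 h post-dosing, normalised to DMSO.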
# [2] = target: human Adenosine Transporter (Adot), SLC29A1 (gene 2030) (UniProt Q99808); experiment: NVS_TR_hAdoT: NovaScreen (NVS) Transporter Assay for human Adenosine Transporter (Adot) (AID 2283368)
# Chain of human Adenosine Transporter (Adot), SLC29A1 (gene 2030) (Q99808 whole entry, looked up): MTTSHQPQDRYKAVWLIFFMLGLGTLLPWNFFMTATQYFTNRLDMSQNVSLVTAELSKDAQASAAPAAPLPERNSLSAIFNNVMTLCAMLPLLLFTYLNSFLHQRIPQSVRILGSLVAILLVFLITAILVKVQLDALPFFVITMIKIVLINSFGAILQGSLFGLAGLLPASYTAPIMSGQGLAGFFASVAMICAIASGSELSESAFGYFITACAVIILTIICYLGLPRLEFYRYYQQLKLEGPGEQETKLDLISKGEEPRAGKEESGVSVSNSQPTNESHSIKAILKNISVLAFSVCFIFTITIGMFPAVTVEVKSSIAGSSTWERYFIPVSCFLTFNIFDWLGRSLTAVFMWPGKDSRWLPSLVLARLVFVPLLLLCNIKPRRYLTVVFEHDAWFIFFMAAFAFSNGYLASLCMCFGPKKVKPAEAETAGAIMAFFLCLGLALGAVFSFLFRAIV
# Summary of the method: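 Binding displacement on U937 extracted protein, read 1 h post-dose by filtration and scintillation counting. Primary duplicate test at 25 uM, then singleton concentration series with 50 uM top; DMSO baseline.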
# [3] = target: Peroxisome proliferator-activated receptor gamma (Homo sapiens) (UniProt P37231); experiment: NVS_NR_hPPARg: NovaScreen (NVS) Nuclear Receptor Binding Assay for human Peroxisome Proliferator-activated Receptor gamma (PPARg) (AID 2283370)
# Chain of Peroxisome proliferator-activated receptor gamma (Homo sapiens) (P37231 whole entry, looked up): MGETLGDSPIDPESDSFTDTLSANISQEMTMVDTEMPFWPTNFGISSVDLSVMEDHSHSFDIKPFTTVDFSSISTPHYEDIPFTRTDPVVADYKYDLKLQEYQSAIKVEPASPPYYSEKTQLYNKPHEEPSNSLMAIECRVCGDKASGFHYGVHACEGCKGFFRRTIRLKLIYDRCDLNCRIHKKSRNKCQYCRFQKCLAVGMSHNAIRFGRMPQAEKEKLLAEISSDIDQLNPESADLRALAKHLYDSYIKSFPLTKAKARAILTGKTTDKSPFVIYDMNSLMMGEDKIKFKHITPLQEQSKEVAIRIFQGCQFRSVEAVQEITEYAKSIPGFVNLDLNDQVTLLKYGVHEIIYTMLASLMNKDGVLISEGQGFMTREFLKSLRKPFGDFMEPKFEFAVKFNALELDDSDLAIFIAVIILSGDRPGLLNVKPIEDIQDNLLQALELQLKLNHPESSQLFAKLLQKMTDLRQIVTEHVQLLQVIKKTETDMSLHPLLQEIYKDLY
# Summary of the method: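 Extracted receptor protein, cell-free; compound incubated 2 h then fluorescence polarization read. Baseline: DMSO. Actives from 25 uM duplicate screen re-run across concentrations.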
# [4] = target: human Norepinephrine Transporter (NET), SLC6A2 (gene 6530) (UniProt P23975); experiment: NVS_TR_hNET: NovaScreen (NVS) Transporter Assay for human Norepinephrine Transporter (NET) (AID 2283377);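 further: cell-free membrane protein extracted from CHO cells expressing human NET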;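 on AC50: displacement of radioligand from human NET seen as loss of scintillation signal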
# Chain of human Norepinephrine Transporter (NET), SLC6A2 (gene 6530) (P23975 whole entry, looked up): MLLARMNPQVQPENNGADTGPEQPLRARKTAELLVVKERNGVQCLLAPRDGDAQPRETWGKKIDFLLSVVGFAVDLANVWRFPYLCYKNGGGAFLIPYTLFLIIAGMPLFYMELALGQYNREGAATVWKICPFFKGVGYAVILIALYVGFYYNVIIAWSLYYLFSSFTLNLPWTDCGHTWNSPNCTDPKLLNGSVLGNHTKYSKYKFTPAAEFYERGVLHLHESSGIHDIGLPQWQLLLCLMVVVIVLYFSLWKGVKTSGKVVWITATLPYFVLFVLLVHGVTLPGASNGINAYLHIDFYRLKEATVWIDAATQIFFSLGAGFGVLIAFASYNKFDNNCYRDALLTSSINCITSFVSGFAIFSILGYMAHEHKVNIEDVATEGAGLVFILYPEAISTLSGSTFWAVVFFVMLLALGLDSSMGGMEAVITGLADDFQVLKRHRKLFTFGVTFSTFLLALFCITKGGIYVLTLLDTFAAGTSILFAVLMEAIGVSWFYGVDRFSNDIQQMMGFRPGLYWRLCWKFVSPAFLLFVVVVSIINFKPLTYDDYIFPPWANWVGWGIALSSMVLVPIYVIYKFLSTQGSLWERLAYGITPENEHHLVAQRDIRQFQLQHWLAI
# Summary of the method: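 Single-concentration duplicate screen at 25 uM, then concentration-response for actives; displacement of specific radioligand from human NET in CHO membrane extracts, filter-based scintillation detection at 1 h relative to DMSO.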
# [5] = target: Estrogen receptor beta (Homo sapiens) (UniProt Q92731); experiment: OT_ER_ERbERb_1440: Odyssey Thera (OT) 24-hour HEK293T Protein-Complementation Assay for Estrogen Receptor-beta/-beta Homodimer (AID 2283380);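 further: fluorescence gain from ER beta LBD homodimer complementation read by laser scanning cytometry; scored as signal increase over DMSO baseline for both agonists and antagonists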
# Chain of Estrogen receptor beta (Homo sapiens) (Q92731 whole entry, looked up, the tested form may be a part): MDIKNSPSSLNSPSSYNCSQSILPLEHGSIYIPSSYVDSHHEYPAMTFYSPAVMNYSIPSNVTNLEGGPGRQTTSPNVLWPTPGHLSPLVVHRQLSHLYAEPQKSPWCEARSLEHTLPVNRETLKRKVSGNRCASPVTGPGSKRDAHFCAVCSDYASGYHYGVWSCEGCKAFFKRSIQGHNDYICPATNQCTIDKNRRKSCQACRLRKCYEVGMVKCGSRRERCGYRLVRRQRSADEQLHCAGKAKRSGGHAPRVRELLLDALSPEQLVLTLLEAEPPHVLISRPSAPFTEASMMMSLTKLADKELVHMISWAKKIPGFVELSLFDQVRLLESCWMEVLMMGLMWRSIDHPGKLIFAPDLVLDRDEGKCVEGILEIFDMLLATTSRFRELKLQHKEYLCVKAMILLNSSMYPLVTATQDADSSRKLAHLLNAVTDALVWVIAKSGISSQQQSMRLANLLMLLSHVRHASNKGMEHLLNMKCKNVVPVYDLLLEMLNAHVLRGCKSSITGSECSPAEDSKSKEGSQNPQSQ
# Summary of the method: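 Fluorescence increase, nuclear for agonists or whole-cell for antagonists, relative to DMSO vehicle, quantified by laser scanning cytometer after fixation and Draq5 staining. Readout from 24 h treatment of HEK293T cells carrying complementation-paired ER beta LBD (aa 310-547).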
# [6] = target: Estrogen receptor (Homo sapiens) (UniProt P03372); experiment: OT_ERa_GFPERaERE_0480: Odyssey Thera (OT) 8-hour HeLa Transcription Induction Assay for Estrogen Receptor (AID 2283381; active means hit-call score of the fitted dose curve at least 0.9, where 1 is the maximum; inactive means score below 0.9)
# Summary of the method: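 GFP-ERE reporter, HeLa, 8 h exposure. Readout: fluorescence microscopy, high-content image analysis. Fit direction positive vs DMSO negative control.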
# [7] = target: Estrogen receptor (Homo sapiens) (UniProt P03372); experiment: OT_ERa_GFPERaERE_0120: Odyssey Thera (OT) 2-hour HeLa Transcription Induction Assay for Estrogen Receptor (AID 2283382)
# Summary of the method: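 Fluorescence microscopy read-out: inducible fluorescent protein reporter in HeLa cells, imaged 2 h post-dose. Signal increase over DMSO negative control fitted as single primary endpoint via high content image analysis.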
# [8] = target: Retinoic acid receptor RXR-alpha (Homo sapiens) (UniProt P19793); experiment: OT_NURR1_NURR1RXRa_0480: Odyssey Thera (OT) 8-hour HEK293T Protein Complementation Assay for Nurr1/retinoid X receptor (RXR) (AID 2283385)
# Summary of the method: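 Read-out: fluorescence from protein-fragment complementation between Nurr1 and RXRα in human HEK293T cells, 8 h after dosing. DMSO served as negative control; increased signal counted as activity.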
# [9] = target: Retinoic acid receptor RXR-alpha (Homo sapiens) (UniProt P19793); experiment: OT_NURR1_NURR1RXRa_1440: Odyssey Thera (OT) 24-hour HEK293T Protein Complementation Assay for Nurr1/retinoid X receptor (RXR) (AID 2283386)
# Summary of the method: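 Fluorescence PCA read-out; HEK293T; 24 h post-dose; bait/prey fused to reporter fragments; gain-of-signal fit vs DMSO negative control.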
# [10] = test system: guinea pig Dopamine Transporter (DAT), gene 100714898; experiment: NVS_TR_gDAT: NovaScreen (NVS) Transporter Assay for guinea pig Dopamine Transporter (DAT) (AID 2283369);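 further: active compounds lower bound radioligand signal relative to DMSO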
# Summary of the method: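 Primary pass: duplicate wells at 25 uM, threshold e.g. 30% inhibition. Follow-up: singleton concentration-response, highest 50 uM. Radioligand binding on guinea pig striatal membranes, 2 h, filtration scintillation detection.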
# [11] = target: Nuclear receptor subfamily 1 group I member 2 (Homo sapiens) (UniProt O75469); experiment: NVS_NR_hPXR: NovaScreen (NVS) Nuclear Receptor Binding Assay for human Pregnane X Receptor (PXR) (AID 2283365);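 further: a drop in FRET signal versus DMSO baseline means the compound binds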
# Chain of Nuclear receptor subfamily 1 group I member 2 (Homo sapiens) (O75469 whole entry, looked up): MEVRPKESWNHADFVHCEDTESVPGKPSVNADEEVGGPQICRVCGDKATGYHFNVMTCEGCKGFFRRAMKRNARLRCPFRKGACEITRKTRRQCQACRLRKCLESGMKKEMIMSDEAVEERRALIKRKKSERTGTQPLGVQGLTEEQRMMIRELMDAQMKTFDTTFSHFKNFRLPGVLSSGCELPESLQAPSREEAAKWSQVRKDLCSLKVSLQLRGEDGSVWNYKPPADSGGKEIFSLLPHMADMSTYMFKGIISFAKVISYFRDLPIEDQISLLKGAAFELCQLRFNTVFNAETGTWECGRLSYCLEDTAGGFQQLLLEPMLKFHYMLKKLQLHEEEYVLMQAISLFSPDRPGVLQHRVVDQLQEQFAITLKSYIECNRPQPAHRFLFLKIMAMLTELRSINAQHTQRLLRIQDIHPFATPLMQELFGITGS
# Summary of the method: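 Read-out: TR-FRET, human PXR, 2 h post-dosing, cell-free. Loss of signal vs DMSO taken as binding activity; 25 uM primary, concentration series secondary.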
# [12] = target: human Thyroid Receptor Alpha (TRa), THRA (gene 7067) (UniProt P10827); experiment: NVS_NR_hTRa_Antagonist: NovaScreen (NVS) Nuclear Receptor Binding Assay for human Thyroid Receptor Alpha Antagonism (TRa) (AID 2283362);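 further: activity is loss of signal relative to DMSO baseline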
# Chain of human Thyroid Receptor Alpha (TRa), THRA (gene 7067) (P10827 whole entry, looked up): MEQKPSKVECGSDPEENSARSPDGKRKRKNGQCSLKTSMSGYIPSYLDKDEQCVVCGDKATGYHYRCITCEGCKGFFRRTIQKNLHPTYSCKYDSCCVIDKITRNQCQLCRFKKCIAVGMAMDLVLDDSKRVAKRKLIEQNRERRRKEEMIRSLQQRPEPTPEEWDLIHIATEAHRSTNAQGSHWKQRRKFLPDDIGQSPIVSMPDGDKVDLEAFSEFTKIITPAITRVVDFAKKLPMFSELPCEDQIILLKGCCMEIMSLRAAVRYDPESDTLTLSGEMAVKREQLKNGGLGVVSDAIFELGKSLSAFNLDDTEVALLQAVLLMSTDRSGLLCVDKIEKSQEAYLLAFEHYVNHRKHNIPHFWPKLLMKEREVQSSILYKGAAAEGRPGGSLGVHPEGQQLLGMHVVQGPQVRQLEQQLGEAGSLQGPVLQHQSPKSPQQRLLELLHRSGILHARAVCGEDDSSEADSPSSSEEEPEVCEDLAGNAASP
# Summary of the method: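 In this biochemical format, receptor protein is dosed with chemical and read after 1 hour via AlphaLISA. Decreases from the DMSO baseline indicate antagonist activity; screening used 25 uM in duplicate before concentration-response confirmation.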
# [13] = target: rat Serotonin Transporter (SERT), Slc6a4 (gene 25553) (UniProt P31652); experiment: NVS_TR_rSERT: NovaScreen (NVS) Transporter Assay for rat Serotonin Transporter (SERT) (AID 2283375)
# Summary of the method: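 Using rat forebrain membrane SERT, test chemicals compete with a radioligand for 1 hour, and bound counts are taken by filter-based scintillation. Screening starts at 25 uM in duplicate, followed by concentration series for actives.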
# [14] = target: Agonist Androgen Response Element (ARE), AR (gene 367) (UniProt P10275); experiment: OT_AR_ARELUC_AG_1440: Odyssey Thera (OT) 24-hour CHO-K1 Luciferase Assay for Agonist Androgen Response Element (ARE) (AID 2283379)
# Chain of Agonist Androgen Response Element (ARE), AR (gene 367) (P10275 whole entry, looked up): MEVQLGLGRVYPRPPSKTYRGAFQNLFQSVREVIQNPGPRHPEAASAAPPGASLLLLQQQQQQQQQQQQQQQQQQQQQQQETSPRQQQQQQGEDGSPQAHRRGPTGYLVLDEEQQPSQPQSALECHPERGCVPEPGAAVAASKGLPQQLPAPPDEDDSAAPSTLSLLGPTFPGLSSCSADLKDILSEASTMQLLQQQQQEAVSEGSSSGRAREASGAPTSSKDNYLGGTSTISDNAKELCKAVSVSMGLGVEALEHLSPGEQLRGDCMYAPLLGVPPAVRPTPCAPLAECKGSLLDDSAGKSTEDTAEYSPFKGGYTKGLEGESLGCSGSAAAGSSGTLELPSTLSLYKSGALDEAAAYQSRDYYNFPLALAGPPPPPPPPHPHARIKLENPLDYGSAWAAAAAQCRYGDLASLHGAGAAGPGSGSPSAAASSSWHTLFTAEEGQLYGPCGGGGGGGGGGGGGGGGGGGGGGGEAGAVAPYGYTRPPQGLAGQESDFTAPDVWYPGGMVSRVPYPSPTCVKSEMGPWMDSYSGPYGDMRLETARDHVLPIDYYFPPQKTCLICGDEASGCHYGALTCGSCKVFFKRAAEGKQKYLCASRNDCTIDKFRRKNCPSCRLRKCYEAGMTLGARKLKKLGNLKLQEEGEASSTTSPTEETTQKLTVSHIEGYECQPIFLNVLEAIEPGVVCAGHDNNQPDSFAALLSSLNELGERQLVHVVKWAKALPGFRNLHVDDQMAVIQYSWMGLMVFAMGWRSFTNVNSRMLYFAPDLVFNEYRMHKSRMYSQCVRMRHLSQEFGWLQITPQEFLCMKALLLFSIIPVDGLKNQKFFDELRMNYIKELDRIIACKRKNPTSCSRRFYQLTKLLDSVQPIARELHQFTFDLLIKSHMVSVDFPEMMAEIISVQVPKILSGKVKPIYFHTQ
# Summary of the method: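 Readout: luciferase bioluminescence from CHO-K1 ARE-luc cells, measured 24 h post-dosing; agonism = increased mean luminescence vs DMSO controls, fitted in positive direction.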
# [15] = target: Bile acid receptor (Homo sapiens) (UniProt Q96RI1); experiment: OT_FXR_FXRSRC1_1440: Odyssey Thera (OT) 24-hour HEK293T Protein-Complementation Assay for Farnesoid X receptor/SRC-1 Co-activator (AID 2283384)
# Summary of the method: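 Fluorescence readout, 24 h post-dose, HEK293T; FXR and SRC-1 fused to complementary reporter fragments, association reconstitutes signal. Positive-direction fit vs DMSO baseline.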
# [16] = target: guinea pig Sigma Receptor, Non-selective Binding, SIGMAR1 (gene 100135589) (UniProt Q60492); experiment: NVS_OR_gSIGMA_NonSelective: NovaScreen (NVS) Nuclear Receptor Binding Assay for guinea pig Sigma Receptor, Non-selective Binding (AID 2283367)
# Chain of guinea pig Sigma Receptor, Non-selective Binding, SIGMAR1 (gene 100135589) (Q60492 whole entry, looked up): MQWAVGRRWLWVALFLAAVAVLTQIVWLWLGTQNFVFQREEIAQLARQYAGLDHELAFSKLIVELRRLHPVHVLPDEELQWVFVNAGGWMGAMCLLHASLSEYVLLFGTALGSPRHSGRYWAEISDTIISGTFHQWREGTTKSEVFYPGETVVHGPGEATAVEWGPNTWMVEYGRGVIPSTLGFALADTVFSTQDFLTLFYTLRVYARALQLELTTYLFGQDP
# Summary of the method: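 Guinea pig brain membrane sigma sites were labelled with a radioligand, and bound radioactivity was counted after filtration 1 h post-dose. Compounds were screened at 25 uM in duplicate, then retested as concentration series when active.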
# [17] = test system: rat Norepinephrine Transporter (NET), gene 83511; experiment: NVS_TR_rNET: NovaScreen (NVS) Transporter Assay for rat Norepinephrine Transporter (NET) (AID 2283373)
# Summary of the method: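 Competitive radioligand displacement at the rat NET using forebrain membrane preparations, 1 h incubation, filter-based scintillation readout. Primary testing in duplicate at a single 25 uM concentration; confirmed actives retested across concentrations.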
# [18] = target: mouse Estrogen Receptor alpha (Era), Esr1 (gene 13982) (UniProt P19785); experiment: NVS_NR_mERa: NovaScreen (NVS) Nuclear Receptor Binding Assay for mouse Estrogen Receptor alpha (Era) (AID 2283378);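 further: hit means loss of bound radioligand signal relative to DMSO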
# Summary of the method: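 Measurements come from scintillation counting after filtration, taken 18 hours after chemicals were added to a cell-free mouse Era preparation with radioligand. Screening was duplicate at 25 uM, with concurrent positive and negative controls and confirmatory concentration series for actives.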
# [19] = target: rat Androgen Receptor (AR), Ar (gene 24208) (UniProt P15207); experiment: NVS_NR_rAR: NovaScreen (NVS) Nuclear Receptor Binding Assay for rat Androgen Receptor (AR) (AID 2283366)
# Summary of the method: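 Actives from a duplicate single-concentration (25 uM) primary run went on to concentration series. Displacement of radioligand was counted by filtration and scintillation, 18 h post-dose, using prostate extracts from testosterone-pretreated rats, with DMSO as baseline.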
# [20] = target: human Serotonin Transporter (SERT), SLC6A4 (gene 6532) (UniProt P31645); experiment: NVS_TR_hSERT: NovaScreen (NVS) Transporter Assay for human Serotonin Transporter (SERT) (AID 2283372)
# Summary of the method: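 Human platelet membrane preparation; displacement of radioligand from serotonin transporter measured after 1 h by filtration and scintillation counting. Single 25 uM duplicate screen, then concentration series for actives, with DMSO as negative baseline.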
structure (smiles),measurement,setting,value
CCC(C)(C)C(=O)O[C@H]1C[C@@H](C)C=C2C=C[C@H](C)[C@H](CC[C@@H]3C[C@@H](O)CC(=O)O3)[C@H]21,AC50,[1],14.5 µM (active)
same,AC50,[2],25 µM (active)
same,outcome,[3],inactive
same,outcome,[4],inactive
same,outcome,[5],inactive
same,outcome,[6],inactive
same,outcome,[7],inactive
same,outcome,[8],inactive
same,outcome,[9],inactive
O=C(OC[C@H]1O[C@@H](OC(=O)c2cc(O)c(O)c(OC(=O)c3cc(O)c(O)c(O)c3)c2)[C@H](OC(=O)c2cc(O)c(O)c(OC(=O)c3cc(O)c(O)c(O)c3)c2)[C@@H](OC(=O)c2cc(O)c(O)c(OC(=O)c3cc(O)c(O)c(O)c3)c2)[C@@H]1OC(=O)c1cc(O)c(O)c(OC(=O)c2cc(O)c(O)c(O)c2)c1)c1cc(O)c(O)c(OC(=O)c2cc(O)c(O)c(O)c2)c1,AC50,[1],0.533 µM (active)
same,AC50,[2],3.15 µM (active)
same,outcome,[10],inactive
same,AC50,[9],15.2 µM (active)
O=P(OC(CCl)CCl)(OC(CCl)CCl)OC(CCl)CCl,AC50,[1],15.5 µM (active)
same,outcome,[5],inactive
same,outcome,[6],inactive
same,outcome,[7],inactive
same,outcome,[9],inactive
COC(=O)c1ccccc1O,outcome,[11],inactive
same,outcome,[5],inactive
same,outcome,[6],inactive
same,outcome,[7],inactive
Cn1cnc([N+](=O)[O-])c1Sc1ncnc2nc[nH]c12,outcome,[12],inactive
same,outcome,[3],inactive
same,outcome,[5],inactive
same,outcome,[6],inactive
same,outcome,[7],inactive
same,outcome,[9],inactive
CNS(=O)(=O)c1cc(C(=O)N2CCC(CCN3C4CCC3CC(n3c(C)nc5ccccc53)C4)(c3cccc(F)c3)CC2)c(Cl)cc1F (configuration not stated),outcome,[12],inactive
same,outcome,[3],inactive
same,AC50,[13],8.93 µM (active)
same,AC50,[4],2.25 µM (active)
same,outcome,[14],inactive
same,outcome,[5],inactive
same,AC50,[15],17.6 µM (active)
same,AC50,[8],14.3 µM (active)
same,outcome,[8],inactive
same,AC50,[9],28.4 µM (active) and 12.1 µM (active)
COc1cccc(-c2ccc(/C=C\CN3CCCCCC3)cc2Cl)c1,outcome,[12],inactive
same,outcome,[11],inactive
same,AC50,[16],0.0104 µM (active)
same,AC50,[10],14.5 µM (active)
same,outcome,[3],inactive
same,AC50,[17],9.83 µM (active)
same,outcome,[13],inactive
same,AC50,[4],2.67 µM (active)
same,outcome,[18],inactive
same,outcome,[5],inactive
same,outcome,[6],inactive
same,outcome,[7],inactive
same,AC50,[8],10.3 µM (active)
Cc1ccc(N)cc1O,outcome,[11],inactive
same,outcome,[2],inactive
same,outcome,[14],inactive
same,outcome,[5],inactive
same,outcome,[6],inactive
same,outcome,[7],inactive
same,outcome,[8],inactive
same,AC50,[9],50 µM (active)
same,outcome,[9],inactive
CCOc1cccc(-n2cc(C(=O)N3CCN(c4cc(C(=O)O)c5ccccc5c4)CC3)nc2-c2ccc(C)cc2)c1,AC50,[1],14.6 µM (active)
same,AC50,[19],13.5 µM (active)
same,AC50,[2],14.8 µM (active)
same,AC50,[10],23.8 µM (active)
same,outcome,[3],inactive
same,AC50,[20],34.2 µM (active)
same,AC50,[13],14.7 µM (active)
same,AC50,[4],13.7 µM (active)
same,outcome,[14],inactive
same,outcome,[5],inactive
same,AC50,[15],11.3 µM (active)
O=C(O)c1cc(N=Nc2ccc(S(=O)(=O)Nc3ccccn3)cc2)ccc1O,outcome,[11],inactive
same,outcome,[3],inactive
same,outcome,[5],inactive
same,outcome,[8],inactive
same,outcome,[9],inactive
CN(C)c1ccc(Cc2ccc(N(C)C)cc2)cc1,outcome,[11],inactive
same,AC50,[16],5.19 µM (active)
same,outcome,[5],inactive
same,outcome,[15],inactive
same,AC50,[8],35.1 µM (active)
same,outcome,[8],inactive
same,outcome,[9],inactive
CC(C)CC(C)(O)C#CC(C)(O)CC(C)C (configuration not stated),AC50,[16],15 µM (active)
same,outcome,[5],inactive
same,outcome,[8],inactive
COCCOc1cc2cc(C(=O)NC3CCN(C(C)C)CC3)n(CC(=O)Nc3ccc(Cl)cn3)c2cn1,AC50,[20],15.4 µM (active)
same,AC50,[4],5.89 µM (active)
same,AC50,[5],58 µM (active)
same,outcome,[8],inactive
same,outcome,[9],inactive
CCN(C(=O)c1cc(C)cc(OC[C@H](C)Nc2ccncc2)c1)C(C)C,AC50,[16],6.22 µM (active)
same,outcome,[3],inactive
same,outcome,[5],inactive
CC[C@H]1CC[C@H](NCc2cc3c(cc2OC)[C@H]2C[C@H]2C(=O)N3C)[C@H](c2ccccc2)N1,AC50,[16],10.9 µM (active)
same,AC50,[17],25 µM (active)
same,AC50,[4],11.3 µM (active)
same,outcome,[5],inactive
same,outcome,[6],inactive
same,outcome,[7],inactive
same,outcome,[9],inactive
CCCCC(CC)COC(=O)CCCCCCCCC(=O)OCC(CC)CCCC (configuration not stated),AC50,[2],39.9 µM (active)
same,outcome,[6],inactive
same,outcome,[7],inactive
same,outcome,[15],inactive
same,outcome,[8],inactive
same,outcome,[9],inactive
